Data on 40 molecules can be found in PubChem BioAssay (NCI).

About 83,000 compounds went through this panel and 20% of them were active in at least one assay; those are over-represented in the sample as a whole.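 Single-concentration screen, 48 h exposure, 96-well plates. Endpoint: percent growth. Below 10 = active.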 The source made the active and inactive calls.

This assay concerns HCC-2998 colon. As to the kind of experiment: NCI-60 one-dose screen, 48 h (100 = growth as untreated, 0 = no growth, -100 = all killed). The following applies: 10 µM unless noted. The procedure: Growth inhibition of the HCC-2998 human tumor cell line is measured as a screen for anti-cancer activity. Cells are grown in 96 well plates and exposed to the test compound for 48 hours. Compounds are tested at a single concentration, which is 10^-5 M for most compounds. The reported endpoint is percent growth (GI% or GIPRCNT), where numbers from 0 - 100% represent growth inhibition, and numbers from -100% - 0 represent cell death. For example, a value of 40 represents 60% growth inhibition. A value of 0 means no net growth occurred over the course of the experiment. A value of -40 indicates 40% of cells at the beginning of the experiment died by the end of the experiment. A value of -100 means all cells are dead at the end of the experiment.
NCI-60 Human Tumor Cell Lines Screen was performed using the standard one-dose NCI protocol, which is described in more detail at https://dtp.cancer.gov/discovery_development/nci-60/default.htm.
Compounds with GIPRCNT values below 10 were considered active. Activity score was based on GIPRCNT using the following formula: […]
Score is 0 for GIPRCNT values of 100 or above, 50 for GIPRCNT values of 0, and 100 for GIPRCNT values of -100.
With `O=C(/C=C/c1cn(-c2ccccc2)nc1-c1ccccc1)OCc1cn(-c2cccc([N+](=O)[O-])c2)nn1`, the growth is 96.7% (inactive).
Regarding `CC(C)(CCc1ccccn1)C(=O)CCCc1ccccn1`, the growth is 107% (inactive).
As to `CC(C)C/C=C/C=C/C(=O)N[C@@H](CC(N)=O)C(=O)N[C@@H]1C(=O)N[C@H](c2ccc(O)cc2)C(=O)N[C@H](CCCN)C(=O)N[C@H]([C@@H](C)O)C(=O)N[C@H](c2ccc(O)cc2)C(=O)N[C@H](c2ccc(O)cc2)C(=O)N[C@H]([C@H](C)O)C(=O)N[C@H](Cc2ccccc2)C(=O)N[C@H](CCCN)C(=O)N[C@H](c2ccc(O[C@H]3O[C@@H](CO)[C@@H](O)[C@@H](O)[C@H]3O[C@@H]3O[C@H](CO)[C@H](O)[C@H](O)[C@@H]3O)cc2)C(=O)N[C@H]([C@H](C)O)C(=O)N[C@H](c2ccc(O)cc2)C(=O)NCC(=O)N[C@H](CC(C)C)C(=O)N[C@H](C)C(=O)N[C@H](c2ccc(O)c(Cl)c2)C(=O)O[C@@H]1C(N)=O`, the growth is 104% (inactive).
The result for `N/C(=N\O)c1ncc(-c2ccc(C(F)(F)F)cc2)c(NC2CCCCCC2)n1` reads -95.6% [100 µM] (active); that for `Cc1ccccc1Nc1n[nH]c(Cc2ccccc2)n1`, 100% (inactive); that for `CCCCCc1c(C)[nH]c(/C=C2\N=C(c3ccc[nH]3)C=C2Oc2ccc(OC)cc2)c1C`, -58.2% [100 µM] (active).
On to `COC(=O)c1ccc2c(c1)nc(-c1cc3ccccc3[nH]c1=O)n2-c1cc(C(C)(C)C)[nH]n1`, for which the growth is -10.1% (active).
The result for `Cc1ccc(C(=O)CC(=O)C(F)(F)C(F)(F)C(F)(F)F)s1` reads 105% (inactive).
The result for `CCCCCCCOc1cccc(/C=C2\N=C3SCCCN3C2=O)c1` reads 110% (inactive); that for `C[Si](C)(C)C(c1ccccc1)c1ccccc1`, 97.2% (inactive); that for `Cc1ccc(C(CN(C)C)C(=O)c2ccccc2)cc1` (stereo not given), 101% (inactive).
With `C=C(C)[C@@H]1CC[C@]2(C(=O)O)CC[C@]3(C)[C@H](CC[C@@H]4[C@@]5(C)C[C@@H](CC#Cc6ccc(C(C)=O)s6)[C@H](O)C(C)(C)[C@@H]5CC[C@]43C)[C@@H]12` the figure was 62.9% (inactive).
`C(=Nc1ccc(-c2ccc(N=Cc3ccccc3)cc2)cc1)c1ccccc1`: the growth is 110% (inactive).
The result for `CCS(=O)(=O)Nc1cccc(Nc2c3cccc(C)c3nc3c(C)cccc23)c1OC` reads 1.62% (active).
With `COc1ccccc1CNCCCN1C(=O)c2ccc3c4c(ccc(c24)C1=O)C(=O)N(CCCCNCCCN)C3=O` the figure was -6.41% (active).
With `CC(C)[C@@]12C[C@@H](OC(=O)[C@H]3CO3)[C@@](C)(O1)[C@@H]1CC[C@@H](C)[C@H]1[C@@H]2OC(=O)/C=C/c1ccccc1`, the growth is 105% (inactive).
As to `COc1cc(/C=C/c2cc(/C=C/c3ccc(O)c(OC)c3)n(C(=O)c3ccccc3Br)n2)ccc1O`, the growth was 40.9% (inactive).
Turning to `CN1C(=O)NC(Cc2c[nH]c3c(Cl)cccc23)C1=O` (stereo not given), the growth was 97.5% (inactive).
The result for `CCCCOc1nc2ccccc2cc1/C=C/c1cc(/C=C/c2cc3ccccc3nc2OCCCC)n(-c2ccccc2)n1` reads 119% (inactive).
With `COC1(OC)C2(Cl)CCC1(Cl)C(Cl)=C2Cl` the figure was 103% (inactive); with `COc1cc(C2CC(c3ccc(Cl)cc3)=NN2C(C)=O)ccc1Oc1ccnc2cc(Cl)ccc12` (stereo not given), 59.4% (inactive).
With `CCC1=CC2CN(C1)Cc1c([nH]c3ccccc13)[C@@](C(=O)OC)(c1cc3c(cc1OC)N(C)[C@H]1[C@@](O)(C(=O)OC)[C@H](OC(C)=O)[C@]4(CC)C=CCN5CC[C@]31[C@@H]54)C2` (stereo not given in full) the figure was -36% (active); with `Cc1nn(-c2ccccc2)c2nc3c(nc12)C1=NCCN1C(c1ccc(Cl)cc1)N3` (stereo not given), -25.2% (active); with `CCC(=O)NC1=C(Cl)C(=O)C(NC(=O)CC)=C(Cl)C1=O`, 103% (inactive).
Take `Cc1cccc(/C=N/n2c(-c3ccc(Cl)cc3)nc3c(Br)cc(Br)cc3c2=O)c1`: the growth was 55.6% (inactive).
The result for `COc1cc(C2C(C#N)=C(N)Oc3cc4c(cc32)OCO4)cc2c1OCO2` (stereo not given) reads 14.7% (inactive); that for `COc1cnc2c(c1)C(=O)c1c-2n(CCCN2CCCC2)c(=O)c2cc(Cl)ccc12`, 62.1% (inactive).
The result for `COc1cc(C2CC(c3ccc(C)cc3)=NN2C=O)ccc1Oc1nc2c(c(=O)n(C)c(=O)n2C)n1C` (stereo not given) reads 86.6% (inactive); that for `COc1ccccc1/C=C/C(=O)CCC(=O)O`, 114% (inactive).
With `O=C1OCC2=C1C(c1ccccc1)c1cc3c(cc1N2CCO)OCO3` (stereo not given) the figure was 24.5% (inactive); with `COc1cc([N+](=O)[O-])cc(OC)c1OC`, 107% (inactive).
As for `CC(C)c1ccc2c(c1)CCC1C2CCCC1(C)NCc1ccccc1` (stereo not given), the growth was -91.3% (active).
With `Cc1ccc(Nc2cc(Cl)c([N+](=O)[O-])cc2[N+](=O)[O-])cc1` the figure was 42.4% (inactive); with `Cc1ccc(NC(=O)c2cc(NCc3cc(O)ccc3O)ccc2O)cc1`, 106% (inactive).
With `CCn1c(Cc2ccccc2Nc2c(Cl)cccc2Cl)nnc1SCC(=O)Nc1cccc(OC)c1` the figure was 100% (inactive); with `CC(=O)c1ccc(Br)c([N+](=O)[O-])c1`, 109% (inactive).
With `CCN(CC)c1ccc2c(cc1=O)[C@@H](NC(C)=O)CCc1cc(OC)c(OC)c(OC)c1-2` the figure was 22.9% (inactive); with `COc1cc(C2CC(c3ccccc3)=NN2C=O)ccc1Oc1ccnc2cc(Cl)ccc12` (stereo not given), 87.4% (inactive); with `CN1C(=O)N(C)C2C1NN=c1s/c(=C\c3ccc(C(F)(F)F)cc3)c(=O)n12` (stereo not given), 54.9% (inactive).
Turning to `N/C(=N\OC(=O)c1ccccc1)C(C(=O)NOC(=O)c1ccccc1)C1CCCCC1` (stereo not given), the growth was 98% (inactive).
